By AC50 is commonly meant the concentration giving half of the maximal activity seen.

Here are results for 18 compounds from PubChem BioAssay (EPA / NIEHS).

Inconclusive results are not listed. Activity calls are given as the source filed them. Rule for the calls, unless noted: active = hit-call score of the fitted dose curve at least 0.9, where 1 is the maximum; inconclusive = response in the unintended direction; inactive = score below 0.9.

Experiment [1] deals with bovine Gamma-Aminobutyric Acid Type A Receptor Agonist (GABAR Agonist), GABRA1 (gene 780973) (UniProt P08219). The experiment in a line: NVS_LGIC_bGABAR_Agonist: NovaScreen (NVS) Ligand-Gated Ion Channel Assay for bovine Gamma-Aminobutyric Acid Type A Receptor Agonist (GABAR Agonist) (AID 2283338). The method in brief: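 Radioligand binding to bovine cerebellar membranes in agonist format, read by filter-based scintillation counting after 1 h. Primary screen in duplicate at 25 uM, with actives followed in concentration series. Gain of signal versus DMSO.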
Chain of bovine Gamma-Aminobutyric Acid Type A Receptor Agonist (GABAR Agonist), GABRA1 (gene 780973) (P08219 whole entry, looked up): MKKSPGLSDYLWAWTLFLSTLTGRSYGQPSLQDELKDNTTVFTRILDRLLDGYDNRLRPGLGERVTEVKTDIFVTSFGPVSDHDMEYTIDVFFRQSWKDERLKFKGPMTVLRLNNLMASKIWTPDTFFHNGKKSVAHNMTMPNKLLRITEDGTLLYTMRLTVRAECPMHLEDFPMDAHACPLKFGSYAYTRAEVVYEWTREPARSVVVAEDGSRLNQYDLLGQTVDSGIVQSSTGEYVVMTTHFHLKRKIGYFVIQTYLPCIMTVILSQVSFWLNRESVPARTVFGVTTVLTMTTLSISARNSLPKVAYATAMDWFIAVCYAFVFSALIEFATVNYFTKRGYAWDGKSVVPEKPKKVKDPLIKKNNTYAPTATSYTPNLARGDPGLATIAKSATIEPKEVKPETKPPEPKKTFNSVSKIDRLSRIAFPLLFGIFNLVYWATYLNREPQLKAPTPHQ

Experiment [2] has as its target Estrogen receptor (Homo sapiens) (UniProt P03372). The experiment in a line: NVS_NR_hER: NovaScreen (NVS) Nuclear Receptor Binding Assay for human Estrogen Receptor (ER) (AID 2283348). The method in brief: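 Cell-free MCF7-derived ER preparation, specific radioligand displaced by test compound, read by scintillation counting 18 h post-dosing. Duplicate single-point 25 uM screen, then concentration-response confirmation; DMSO baseline.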

Experiment [3] has as its target Voltage-gated inwardly rectifying potassium channel KCNH2 (Homo sapiens) (UniProt Q12809). The experiment can be described thus: NVS_IC_hKhERGCh: NovaScreen (NVS) Ion Channel Assay for human Potassium Channel ERG (KhERGCh) (AID 2283333). In outline:
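Membranes from CHO cells expressing human ERG; displacement of radioligand measured by filtration and scintillation after 0.75 h. Single-concentration duplicate screen at 25 uM, then concentration-response for actives; DMSO baseline.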

Experiment [4] concerns guinea pig Histamine Receptor (H2), gene 100729734. The experiment in a line: NVS_GPCR_gH2: NovaScreen (NVS) G Protein-Coupled Receptor Assay for guinea pig Histamine Receptor (H2) (AID 2283342). The method in brief: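 Guinea pig striatal membrane preparation with specific radioligand; bound counts measured by filtration and scintillation 1 h post-dosing, DMSO as baseline. Chemicals passing a 25 uM duplicate screen were titrated to a 50 uM maximum.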

The target of experiment [5] is human Constitutive Androstane Receptor (CAR), NR1I3 (gene 9970) (UniProt Q14994). The experiment in a line: NVS_NR_hCAR_Antagonist: NovaScreen (NVS) Nuclear Receptor Binding Assay for human Constitutive Androstane Receptor Antagonism (CAR) (AID 2283344). In outline:
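Single 25 uM duplicate primary screen, with concentration-series follow-up on actives. Cell-free binding format run in antagonist mode, TR-FRET signal taken 1 h post-dose; activity is signal loss relative to DMSO.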

Experiment [6] is described as follows: NVS_IC_rCaBTZCHL: NovaScreen (NVS) Ion Channel Assay for Calcium Channel, Type L, Benzothiazepine Site (CaBTZCHL) (AID 2283337). The method in brief:
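Test chemicals were added to rat cortical membranes and incubated 1.5 h with a tritiated or iodinated radioligand for the benzothiazepine site. Bound ligand was separated by filtration and counted. Actives from the 25 uM duplicate screen were retested in concentration series.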

The target in experiment [7] is Glutamate receptor ionotropic, kainate 1 (Rattus norvegicus) (UniProt P22756). The experiment can be described thus: NVS_IC_rKAR: NovaScreen (NVS) Ion Channel Assay for rat Kainic Acid Receptors (KAR) (AID 2283334; active = hit-call score of the fitted dose curve at least 0.9, where 1 is the maximum; inactive = score below 0.9). In outline: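 Rat forebrain membrane preparation incubated 1 h with radioligand and test chemical; bound signal read by filtration and scintillation. Single-concentration screen at 25 uM, then concentration series to 50 uM maximum.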
Chain of Glutamate receptor ionotropic, kainate 1 (Rattus norvegicus) (P22756 whole entry, looked up): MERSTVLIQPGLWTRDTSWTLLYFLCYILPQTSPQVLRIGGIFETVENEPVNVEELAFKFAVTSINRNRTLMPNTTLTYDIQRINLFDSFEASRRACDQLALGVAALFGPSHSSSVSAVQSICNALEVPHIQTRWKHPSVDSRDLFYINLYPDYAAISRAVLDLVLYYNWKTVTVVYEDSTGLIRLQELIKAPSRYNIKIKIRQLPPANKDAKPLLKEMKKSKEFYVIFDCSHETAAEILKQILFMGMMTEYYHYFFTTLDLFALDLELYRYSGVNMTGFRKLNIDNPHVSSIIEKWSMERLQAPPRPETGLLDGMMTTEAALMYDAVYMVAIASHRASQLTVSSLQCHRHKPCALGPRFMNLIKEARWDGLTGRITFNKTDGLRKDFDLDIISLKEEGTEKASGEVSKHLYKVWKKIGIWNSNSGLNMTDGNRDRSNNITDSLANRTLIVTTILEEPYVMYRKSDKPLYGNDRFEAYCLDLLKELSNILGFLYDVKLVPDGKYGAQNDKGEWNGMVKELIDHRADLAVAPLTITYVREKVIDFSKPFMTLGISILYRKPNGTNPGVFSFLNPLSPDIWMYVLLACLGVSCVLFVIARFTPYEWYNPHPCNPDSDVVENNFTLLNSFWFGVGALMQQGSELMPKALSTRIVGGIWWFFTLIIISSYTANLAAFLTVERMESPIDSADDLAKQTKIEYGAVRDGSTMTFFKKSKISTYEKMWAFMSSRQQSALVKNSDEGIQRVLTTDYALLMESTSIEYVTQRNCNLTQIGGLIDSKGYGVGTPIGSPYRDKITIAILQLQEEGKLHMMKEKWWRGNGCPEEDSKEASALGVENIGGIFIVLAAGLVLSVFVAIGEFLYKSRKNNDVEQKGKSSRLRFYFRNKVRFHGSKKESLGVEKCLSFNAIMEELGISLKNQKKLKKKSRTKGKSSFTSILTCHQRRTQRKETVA

Experiment [8] concerns the target Small conductance calcium-activated potassium channel protein 1 (Rattus norvegicus) (UniProt P70606). The experiment can be described thus: NVS_IC_rKCaCh: NovaScreen (NVS) Ion Channel Assay for rat Potassium Channel, Ca2+ Act., VI (KCaCh) (AID 2283336). In outline:
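Filter-based scintillation counting of radioligand bound to rat forebrain membrane preparations, measured 1 h after compound addition. Primary screen used 25 uM in duplicate, with concentration-response follow-up; signal decrease relative to DMSO marks activity.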

Experiment [9] deals with rat Glycine Receptor, Strychnine-sensitive (GlyRStrySens), Glra1 (gene 25674) (UniProt P07727). The experiment in a line: NVS_LGIC_rGlyRStrySens: NovaScreen (NVS) Ligand-Gated Ion Channel Assay for rat Glycine Receptor, Strychnine-sensitive (GlyRStrySens) (AID 2283341). In outline: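 Radioligand displacement on rat spinal cord membranes, 1 hr, filter scintillation read-out. Single-concentration duplicate screen at 25 uM; chemicals meeting threshold (e.g., 30% inhibition) rerun in concentration-response up to 50 uM. Loss of binding fitted versus DMSO.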
Chain of rat Glycine Receptor, Strychnine-sensitive (GlyRStrySens), Glra1 (gene 25674) (P07727 whole entry, looked up): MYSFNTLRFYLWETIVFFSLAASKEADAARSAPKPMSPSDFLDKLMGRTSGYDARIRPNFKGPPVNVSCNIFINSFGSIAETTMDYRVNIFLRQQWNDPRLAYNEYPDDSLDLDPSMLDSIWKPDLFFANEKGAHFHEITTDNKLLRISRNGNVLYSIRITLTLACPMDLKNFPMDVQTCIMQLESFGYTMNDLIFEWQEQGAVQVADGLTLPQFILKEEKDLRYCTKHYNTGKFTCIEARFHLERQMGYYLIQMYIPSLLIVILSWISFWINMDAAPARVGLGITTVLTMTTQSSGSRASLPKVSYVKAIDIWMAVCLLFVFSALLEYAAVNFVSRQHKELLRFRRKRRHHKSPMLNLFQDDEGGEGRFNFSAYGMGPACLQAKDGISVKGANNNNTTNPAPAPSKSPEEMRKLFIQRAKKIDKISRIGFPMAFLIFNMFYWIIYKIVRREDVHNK

The target of experiment [10] is bovine Estrogen Receptor (ER), ESR1 (gene 407238) (UniProt P49884). The experiment in a line: NVS_NR_bER: NovaScreen (NVS) Nuclear Receptor Binding Assay for bovine Estrogen Receptor (ER) (AID 2283345).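 Note: actives lower the bound radioligand count which means they displace the ER ligand.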 In outline:
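Displacement of a radioligand from estrogen receptor in bovine uterine membrane preparations; scintillation signal taken at 18 hours, DMSO as baseline. Single-concentration duplicates (25 uM) preceded concentration-response follow-up of actives.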

The target of experiment [11] is human Peripheral-type Benzodiazepine Receptor (PBR), TSPO (gene 706) (UniProt P30536). The experiment in a line: NVS_MP_hPBR: NovaScreen (NVS) Membrane Protein Assay for human Peripheral-type Benzodiazepine Receptor (PBR) (AID 2283331).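 Note: hits reduce radioligand binding relative to DMSO baseline.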 In outline: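 Cell-free binding to human colonic membrane preparations measured by filter-based scintillation counting after 1 h. Compounds first run at 25 uM in duplicate, then concentration series for actives; signal loss against DMSO baseline.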
Chain of human Peripheral-type Benzodiazepine Receptor (PBR), TSPO (gene 706) (P30536 whole entry, looked up): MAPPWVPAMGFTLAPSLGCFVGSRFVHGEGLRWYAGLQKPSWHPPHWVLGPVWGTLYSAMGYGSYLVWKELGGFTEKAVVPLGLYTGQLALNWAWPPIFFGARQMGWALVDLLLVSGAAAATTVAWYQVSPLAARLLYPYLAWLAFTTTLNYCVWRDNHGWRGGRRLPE

Experiment [12] deals with chimpanzee Androgen Receptor (AR), AR (gene 747460) (UniProt O97775). The experiment in a line: NVS_NR_cAR: NovaScreen (NVS) Nuclear Receptor Binding Assay for chimpanzee Androgen Receptor (AR) (AID 2283346).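 Note: radioligand displacement from AR measured by scintillation counting in a cell-free assay; a loss of bound radioligand signal versus DMSO counts as binding.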 In outline: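 Cell-free competition binding with insect-cell (Sf9/Sf21) extracted chimpanzee AR; scintillation signal from lysate at 72 h. Screened in duplicate at 25 uM, then concentration-response for actives; fitting relative to DMSO.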
Chain of chimpanzee Androgen Receptor (AR), AR (gene 747460) (O97775 whole entry, looked up): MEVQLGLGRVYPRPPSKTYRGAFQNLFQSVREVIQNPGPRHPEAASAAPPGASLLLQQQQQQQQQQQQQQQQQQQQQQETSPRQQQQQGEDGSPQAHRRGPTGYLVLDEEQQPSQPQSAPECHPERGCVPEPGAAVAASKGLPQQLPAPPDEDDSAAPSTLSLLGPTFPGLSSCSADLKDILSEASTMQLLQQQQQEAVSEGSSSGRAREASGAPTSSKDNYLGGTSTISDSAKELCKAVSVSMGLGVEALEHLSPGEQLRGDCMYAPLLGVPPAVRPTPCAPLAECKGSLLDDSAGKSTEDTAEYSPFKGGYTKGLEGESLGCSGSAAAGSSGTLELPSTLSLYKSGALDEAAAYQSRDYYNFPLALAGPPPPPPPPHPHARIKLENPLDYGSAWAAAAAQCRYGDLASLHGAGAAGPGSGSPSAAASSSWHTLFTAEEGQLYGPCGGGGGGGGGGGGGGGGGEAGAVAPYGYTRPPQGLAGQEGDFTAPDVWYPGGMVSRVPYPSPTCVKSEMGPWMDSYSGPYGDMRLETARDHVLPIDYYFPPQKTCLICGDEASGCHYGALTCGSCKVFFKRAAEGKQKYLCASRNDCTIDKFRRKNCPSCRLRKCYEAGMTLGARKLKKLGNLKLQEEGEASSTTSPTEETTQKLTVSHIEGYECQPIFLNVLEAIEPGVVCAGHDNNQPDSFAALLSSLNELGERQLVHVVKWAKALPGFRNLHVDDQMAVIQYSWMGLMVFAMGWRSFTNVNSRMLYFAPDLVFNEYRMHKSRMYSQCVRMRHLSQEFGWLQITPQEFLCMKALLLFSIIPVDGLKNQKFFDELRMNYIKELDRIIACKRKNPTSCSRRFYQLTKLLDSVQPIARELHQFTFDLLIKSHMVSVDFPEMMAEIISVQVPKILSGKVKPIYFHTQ

In another experiment the test system is NCBI gene 100848466. The experiment in a line: NVS_NR_bPR: NovaScreen (NVS) Nuclear Receptor Binding Assay for bovine Progextron Receptor (PR) (AID 2283343).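 Note: actives lower bound radioligand signal below DMSO meaning displacement of the label.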 The method in brief: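 Competitive radioligand binding with membranes from bovine uterus, scintillation read-out at 18 h post-dose. Compounds first tested in duplicate at 25 uM, then actives in concentration series; loss-of-signal relative to DMSO.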

In experiment [13] the target is human Androgen Receptor (AR), AR (gene 367) (UniProt P10275). The experiment can be described thus: NVS_NR_hAR: NovaScreen (NVS) Nuclear Receptor Binding Assay for human Androgen Receptor (AR) (AID 2283332). The method in brief:
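Radioligand competitive binding, scintillation read-out, in cell-free extract from LnCAP, measured 20 h after dosing. Screened first in duplicate at 25 uM, then concentration series for actives; activity fitted against DMSO.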

Chain of Estrogen receptor (Homo sapiens) (P03372 whole entry, looked up): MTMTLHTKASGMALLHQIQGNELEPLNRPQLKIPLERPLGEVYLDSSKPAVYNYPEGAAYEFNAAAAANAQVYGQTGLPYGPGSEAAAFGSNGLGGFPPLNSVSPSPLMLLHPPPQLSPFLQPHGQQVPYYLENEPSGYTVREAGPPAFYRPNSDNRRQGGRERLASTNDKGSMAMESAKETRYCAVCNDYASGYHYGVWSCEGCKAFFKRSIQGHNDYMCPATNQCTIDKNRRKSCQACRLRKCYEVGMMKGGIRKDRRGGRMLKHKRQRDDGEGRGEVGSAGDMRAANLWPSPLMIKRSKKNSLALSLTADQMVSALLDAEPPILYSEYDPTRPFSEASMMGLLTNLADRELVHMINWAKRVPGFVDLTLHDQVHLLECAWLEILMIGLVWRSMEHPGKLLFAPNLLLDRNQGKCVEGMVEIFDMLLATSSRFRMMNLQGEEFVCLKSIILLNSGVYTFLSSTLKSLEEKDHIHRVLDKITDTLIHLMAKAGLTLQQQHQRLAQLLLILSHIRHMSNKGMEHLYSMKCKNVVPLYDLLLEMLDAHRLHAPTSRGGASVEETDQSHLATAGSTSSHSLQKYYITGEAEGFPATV
Chain of human Androgen Receptor (AR), AR (gene 367) (P10275 whole entry, looked up): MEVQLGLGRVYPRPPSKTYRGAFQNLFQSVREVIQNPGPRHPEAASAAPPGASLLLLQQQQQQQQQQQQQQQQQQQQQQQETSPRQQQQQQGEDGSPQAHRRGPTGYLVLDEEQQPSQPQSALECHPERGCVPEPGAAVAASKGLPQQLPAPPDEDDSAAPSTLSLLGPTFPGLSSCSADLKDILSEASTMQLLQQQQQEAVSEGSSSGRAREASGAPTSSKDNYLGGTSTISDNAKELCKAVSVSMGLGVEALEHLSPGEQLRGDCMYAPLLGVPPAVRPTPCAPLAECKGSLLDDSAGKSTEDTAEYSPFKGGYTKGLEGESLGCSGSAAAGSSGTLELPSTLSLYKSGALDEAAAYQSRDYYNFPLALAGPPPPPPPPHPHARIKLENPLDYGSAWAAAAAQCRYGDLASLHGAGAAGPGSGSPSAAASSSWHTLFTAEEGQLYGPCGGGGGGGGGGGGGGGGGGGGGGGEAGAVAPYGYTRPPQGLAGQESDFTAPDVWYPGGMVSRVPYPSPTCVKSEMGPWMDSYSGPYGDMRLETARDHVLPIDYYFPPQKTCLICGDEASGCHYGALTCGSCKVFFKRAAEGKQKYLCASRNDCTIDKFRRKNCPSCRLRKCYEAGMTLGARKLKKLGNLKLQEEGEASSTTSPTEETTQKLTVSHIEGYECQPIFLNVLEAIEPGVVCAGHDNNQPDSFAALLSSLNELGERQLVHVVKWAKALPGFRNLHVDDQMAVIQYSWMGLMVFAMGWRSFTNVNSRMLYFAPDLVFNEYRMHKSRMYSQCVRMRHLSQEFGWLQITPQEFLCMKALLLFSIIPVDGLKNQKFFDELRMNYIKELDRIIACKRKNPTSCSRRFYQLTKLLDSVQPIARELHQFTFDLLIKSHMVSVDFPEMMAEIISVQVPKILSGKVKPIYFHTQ
Chain of Small conductance calcium-activated potassium channel protein 1 (Rattus norvegicus) (P70606 whole entry, looked up): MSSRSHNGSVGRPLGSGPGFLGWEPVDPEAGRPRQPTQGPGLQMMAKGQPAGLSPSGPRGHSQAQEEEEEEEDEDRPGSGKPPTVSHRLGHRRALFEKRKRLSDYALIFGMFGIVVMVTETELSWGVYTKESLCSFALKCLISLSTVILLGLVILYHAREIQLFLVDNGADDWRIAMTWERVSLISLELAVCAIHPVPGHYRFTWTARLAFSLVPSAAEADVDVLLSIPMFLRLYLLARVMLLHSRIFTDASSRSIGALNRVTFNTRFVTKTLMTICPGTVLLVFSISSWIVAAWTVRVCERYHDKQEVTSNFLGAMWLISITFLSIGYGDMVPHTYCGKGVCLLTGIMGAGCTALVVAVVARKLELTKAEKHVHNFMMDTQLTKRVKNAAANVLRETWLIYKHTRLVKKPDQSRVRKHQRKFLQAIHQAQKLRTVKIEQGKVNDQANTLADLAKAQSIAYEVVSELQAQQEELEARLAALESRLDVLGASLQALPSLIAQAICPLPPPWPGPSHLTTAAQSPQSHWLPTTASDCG

Consider `CCCCCCCCCCCCCCCO`, for which the compound was called inactive in experiment [1].

Take `Cn1cnc([N+](=O)[O-])c1Sc1ncnc2nc[nH]c12`: the compound was classed as inactive in experiment [2].

For the compound `CCOC(=O)COc1ccc2c(c1)CC(NCC(O)c1cccc(Cl)c1)CC2` (stereo not drawn), the values for the AC50 in experiment [3] and in experiment [4] were 21.5 µM (active) and 32 µM (active), respectively. Further, the compound was called inactive in experiment [2].

On to `CN(C)c1ccc(N=NS(=O)(=O)O)cc1`, for which the call in experiment [5] was inactive.

Turning to `CCCN(C1CCN(C(=O)C2CCNCC2)CC1)[C@@H]1CCc2ccc(OC)cc2C1`, the result in [6] was inactive. Further, in [4], the AC50 was 16.9 µM (active).

For the compound `CCC(C)(C)C(=O)O[C@H]1C[C@@H](C)C=C2C=C[C@H](C)[C@H](CC[C@@H]3C[C@@H](O)CC(=O)O3)[C@H]21`, the call in experiment [7] and in [2] was inactive.

`Nc1cccc(N)c1`: the AC50 in [1] is 6.48 µM (active).

On to `CCOCCO`, for which the outcome in experiment [8] was inactive.

Regarding `CC/C(=C\C(=N/O)C(N)=O)C(C)[N+](=O)[O-]` (stereo not drawn), the compound was classed as inactive in [9] and in [10].

`CCOc1cccc(-n2cc(C(=O)N3CCN(c4cc(C(=O)O)c5ccccc5c4)CC3)nc2-c2ccc(C)cc2)c1`: the AC50 in [11] was 3.71 µM (active); in [12], 20.4 µM (active). For the same compound, the outcome in experiment [4] was inactive.

Turning to `COC(=O)CC(=O)OC`, in [7], the compound was called inactive.

As for `CC(C)=CCCC(C)CCO` (stereo not drawn), the compound was classed as inactive in experiment [2].

On to `O=C(CCCCCCCCc1cccnc1)N1CCC(C=C(c2ccccc2)c2ccccc2)CC1`, for which the compound was called inactive in experiment [4].

As for `CC[C@H]1CC[C@H](NCc2cc3c(cc2OC)[C@H]2C[C@H]2C(=O)N3C)[C@H](c2ccccc2)N1`, the AC50 is 3.79 µM (active) in experiment [6] and 16 µM (active) in experiment [4]. The outcome in experiment [2] was inactive.

On to `O=P(OC(CCl)CCl)(OC(CCl)CCl)OC(CCl)CCl`, for which the figures for the AC50 (in [11]; with NCBI gene 100848466; in experiment [12]) were 2.01 µM (active), 8.22 µM (active) and 13.3 µM (active), respectively. For the same compound, in [2], the call was inactive.

As to `On1ccccc1=S`, the compound was called inactive in experiment [7].

`CNS(=O)(=O)c1cc(C(=O)N2CCC(CCN3C4CCC3CC(n3c(C)nc5ccccc53)C4)(c3cccc(F)c3)CC2)c(Cl)cc1F` (stereo not drawn): the values for the AC50 in experiment [6], in [4] and in experiment [12] were 7.92 µM (active), 8.76 µM (active) and 11.3 µM (active), respectively.

Regarding `CCCCCCc1ccc(O)cc1O`, the AC50 in experiment [13] is 8.25 µM (active). The result in experiment [12] was inactive.
